According to PubChem BioAssay (NCI):
This is part of a sample that, as a whole, favours compounds with a hit. Of some 83,000 tested, about 20% had one in any assay.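 Assay: single dose, 48 h. Readout: percent growth (0 = no net growth; negative = cell death). Active: <10.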 Unmarked numbers belong to inactive results. The source made the active and inactive calls.

System: HL-60(TB) leukemia
Assay: NCI-60 one-dose screen, 48 h (100 = growth as untreated, 0 = no growth, -100 = all killed)
Conditions: 10 µM unless noted

CCCn1c(NC(=O)c2cccc(C(N)=O)c2)nc2cc(CN3CCCCC3)ccc21
growth: 91.4%

CCOC(=O)N/C(=C1/OCCN1C)[P+](c1ccccc1)(c1ccccc1)c1ccccc1
growth: 29.9%

Cc1ccc(-c2cc(-c3ccccc3)[nH]c(=O)c2C#N)cc1
growth: 86.9%

CCOC(=O)/C=C/c1cccc2c1C(=O)NC(C)(c1cc3cc(Br)ccc3oc1=O)N2 (stereo unspecified)
growth: 27.3%

COc1ccc(NC(=O)Cn2c(O)c(N=Nc3ccc(S(N)(=O)=O)cc3)c3ccccc32)cc1
growth: 96.9%

CCN1C(=O)N(CC)C2NNC(Sc3c(C(=O)O)c4ccccc4n(C4CCCC4)c3=O)=NC21 (stereo unspecified)
growth: -9.96% (active)

CCCCSc1nc(Nc2ccc(/C(C)=N/NC(N)=S)cc2)c(C#N)c(-c2ccc(F)cc2)n1
growth: 90.7%

COc1ccc2[nH]cc(-c3cc4nc(-c5cn(C)c6ncc(Br)cc56)cc(N)n4n3)c2c1
growth: -61.2% (active)

COc1ccc([C@H](C)Nc2nc(Cl)nc3ccccc23)cc1
growth: 7.64% (active)

CN1CCN(CCS(=O)(=O)Nc2cc(-c3ccc4ncnc(Nc5ccc(F)c(Cl)c5)c4c3)cnc2Cl)CC1
growth: 19.2%

COc1ccc(C2=NN(C(C)=O)C(c3ccc(OCc4ccc(Cl)cc4)c(OC)c3)C2)cc1OC (stereo unspecified)
growth: 34.6%

CC(C)C[C@H](NC(=O)CNC(=O)C[C@H]1O[C@@H]2OC3(C)CC[C@H]4[C@H](C)CC[C@@H]([C@H]1C)[C@@]24O3)B(O)O
growth: 3.8% (active)

COc1cc(OC(F)(F)F)ccc1C(=O)Nc1sc2c(c1C#N)CCC(=O)C2
growth: 38%

Cc1nn(-c2ccccc2)c2ncn(CC(=O)N/N=C/c3ccccc3O)c(=O)c12
growth: 6.2% (active)

COc1c(B(O)O)cc(F)cc1-c1nc2c(F)cc3[nH]ncc3c2c2c1CCCC2
growth: 1.83% (active)

CCS(=O)(=O)N1CCCC(C(=O)Nc2nc3ccc(NC(=O)c4ccc(F)c(OC)c4F)cc3s2)C1 (stereo unspecified)
growth: 53.9%

COc1ccc(Cc2nn(CC(=O)N/N=C/c3ccc(Br)cc3)c(=O)c3c(C)noc23)cc1
growth: 91.2%

Cc1ccc2c(N)c(C(=O)Nc3ccc(OC(F)(F)F)cc3)sc2n1
growth: 61.6%

CC1(C)CC[C@]2(C(=O)O)CC[C@]3(C)C(=CCC4[C@@]5(C)C[C@@H](O)[C@@H]6OC(c7cccc(F)c7)OC[C@@]6(C)C5CC[C@]43C)C2C1 (stereo partly specified)
growth: 9.5% (active)

COc1ccc(Cc2nn(CC(=O)N/N=C/c3ccc(F)cc3)c(=O)c3c(C)noc23)cc1
growth: 78.2%

C/C(=N\NC(N)=S)c1ccc(Nc2nc(SC(C)C)nc(-c3ccccc3)c2C#N)cc1
growth: 89.9%

O=C(/C=C/c1cccc(OCc2ccc(F)cc2)c1)c1nc2ccccc2[nH]1
growth: 8% (active)

C#C[C@]1(O)CC[C@H]2[C@@H]3CC=C4c5sc(Nc6cc(C)cc(C)n6)nc5CC[C@]4(C)[C@H]3CC[C@@]21C
growth: -16.4% (active)

C=C(c1ccc(OC)c(N)c1)c1cc(C)nc2ccccc12
growth: -22.8% (active)

NS(=O)(=O)c1ccc(N=Nc2c(O)n(CC(=O)Nc3ccccc3Br)c3ccccc23)cc1
growth: 76.6%

N#Cc1cnn(C(=O)c2ccccc2Br)c1NC(=O)c1ccc(Br)cc1Cl
growth: 107%

N#Cc1c(-c2ccc(Br)cc2)nc2n[nH]c(-c3ccc(Br)cc3)c2c1-c1ccc(C(F)(F)F)cc1
growth: -26.2% (active)

CC(=O)Nc1cccc(Nc2nc(N[C@H]3CCCc4ccccc43)c3ccccc3n2)c1
growth: 90.6%

c1n[nH]cc1-c1nc2ccc3[nH]ncc3c2c2c1CC1(CC2)COC1
growth: 29.1%

COc1cc(-c2nc3cc(Cl)c(Cl)cc3[nH]2)ccc1OCc1nnc(-c2cccs2)o1
growth: 72%

CCCCCCCCCCCCCCCCCCCC(=O)NCCc1c[nH]c2ccc(OC(=O)NOCCOCCOCCOCCOCCOCCOCCOCCOCCOCCOCCOCCOCCOCCOCCOCCOCCOCCOCCOCCOCCOCCOC)cc12
growth: -38.2% (active)

N#Cc1c(-c2cccc(Cl)c2Cl)cc(-c2ccc3ccccc3c2)[nH]c1=O
growth: 83.8%

COc1ccc(Nc2nc(N)n(Cc3cccc(Br)c3)n2)cc1
growth: -11.4% (active)

FC(F)(F)CN1CCN(CCn2c(C(F)(F)F)cc3c(Cl)ncnc32)CC1
growth: -65.2% (active)

CC(=O)Nc1ccc(-n2cnc3ccc(-c4ccc(O)cc4)cc32)cc1
growth: 38.2%

CN1CCN(c2ccc3c4c(cccc24)C(=O)N(c2cccc(-c4nn(-c5ccccc5)cc4-c4nc5ccccc5s4)c2)C3=O)CC1
growth: 102%

COc1ccc(N=Nc2c(N)nn3c(N)c(C#N)c(-c4ccc(F)cc4)nc23)cc1
growth: 74%

COc1ccccc1[C@H]1C(C(=O)c2ccc(Cl)cc2)C2(N[C@@H]1c1ccccc1)C(=O)Nc1ccccc12 (stereo partly specified)
growth: -29.6% (active)

COc1ccc(-c2nc3cc(C)ccc3n2CC(=O)N=Nc2c(O)[nH]c3ccc(Br)cc23)cc1
growth: 39.4%

O=c1oc2ccccc2cc1-c1csc(N=Nc2c(O)[nH]c3ccc(Br)cc23)n1
growth: 99%

COc1ccc(C2c3sc4ccc(C)cc4c3Oc3nc[nH]c(=O)c32)cc1 (stereo unspecified)
growth: 85.2%

Cc1ccc2nc(COc3ccc(C(=O)NNC(=S)NCCc4ccccc4)cc3)[nH]c2c1
growth: 99.7%

CCCCNC(=S)Nc1ccc(OCc2nc3ccc(Cl)cc3[nH]2)cc1
growth: 13%

COc1cc(C2CC(c3cc(OC)c(OC)c(OC)c3)=NN2c2ccccc2)ccc1OCc1ccc(C)cc1 (stereo unspecified)
growth: 101%

COc1ccc(-c2cc(-c3cc(C(C)C)c(O)cc3C)nn2-c2ccc(S(N)(=O)=O)cc2)cc1
growth: 9.51% (active)

O=C(c1ccccc1)c1ccc2nc(-c3ccc(F)cc3)[nH]c2c1
growth: 36.1%

CN(C)CCn1c2ccccc2c2nc3ccc([N+](=O)[O-])cc3nc21
growth: 5.67% (active)

COc1ccc(/C=C/C(=O)c2ccc(S(=O)(=O)NCCNc3nc(Nc4ccc(F)cc4)nc(N(C)C)n3)cc2)cc1
growth: 17.2%

Cc1ccc(C(=O)Nc2cc(-c3ccccc3)cc(C(F)(F)F)c2)cc1C#Cc1cnc2cccnn12
growth: 38.1%

COc1cc(C2CC(c3cc(OC)c(OC)c(OC)c3)=NN2C(C)=O)ccc1OCc1ccc(F)cc1 (stereo unspecified)
growth: 37.3%

O=C(c1ccc(O)cc1)C1[C@H](c2ccc(Br)cc2)[C@@H](c2ccccc2)NC12C(=O)Nc1ccc(Br)cc12 (stereo partly specified)
growth: 12.5%

COc1ccccc1C(=O)NN1C(=O)/C(=C/C2=Cc3ccccc3OC2)SC1=S
growth: 97.2%

Cc1ccc(C2CC(c3ccc(NC(=O)Nc4ccccc4)cc3)=NN2c2ccc(S(N)(=O)=O)cc2)cc1 (stereo unspecified)
growth: -42.5% (active)

COc1cc(/C=N/NC(=O)c2ccc(OCc3nc4ccc(Cl)cc4[nH]3)cc2)cc(OC)c1OC
growth: 28.2%

N#Cc1c(-c2cccnc2)cc(-c2ccc3ccccc3c2)[nH]c1=O
growth: 72.6%

Cc1ccc([C@H]2C(C(=O)c3ccc(Cl)cc3)C3(N[C@@H]2c2ccccc2)C(=O)Nc2ccccc23)cc1 (stereo partly specified)
growth: -22.2% (active)

O=C1NC(=O)/C(=C/c2ccccc2OCc2cc3ccccc3nc2Cl)S1
growth: 99%

CC(=O)OC[C@@]1(C)C2CC[C@]3(C)C(CC=C4C5CC(C)(C)CC[C@]5(C(=O)Nc5ccc(Br)cc5)CC[C@]43C)[C@@]2(C)C[C@@H](OC(C)=O)[C@@H]1OC(C)=O (stereo partly specified)
growth: 32.3%

COc1ccc2[nH]c(=O)c(CSc3nccc(-c4ccc(OC)c(OC)c4)n3)cc2c1
growth: 16.9%

O=c1[nH]n(C(=S)N/N=C/c2ccccc2Cl)c(=O)c2ccccc12
growth: -6.48% (active)

COc1ccc(C(=O)c2c(N)c(C#N)cn2-c2ccc([N+](=O)[O-])cc2)cc1
growth: 97.5%

CC1=C2C(=C[C@@](C)(COCOCCCl)[C@@H]2O)C(=O)[C@](C)(O)C12CC2
growth: -31.8% (active)

Clc1cccc(N/N=C/c2c[nH]c3ccc(Br)cc23)n1
growth: 5.14% (active)

CNc1nc2ccccc2n2c(-c3ccc(O)c(O)c3)cnc12
growth: -19.6% (active)

Cc1cc2nc3c4ccccc4n(CC4=NCCN4)c3nc2cc1C
growth: -55.6% (active)

CN1CCc2c(sc3ncnc(N/N=C/c4cccc(Cl)c4Cl)c23)C1
growth: -50.9% (active)

O=c1c2ccccc2nc(COc2ccccc2)n1/N=C/c1ccc(F)cc1
growth: 94.8%

CS(=O)(=O)Nc1cncc(-c2ccc3ncnc(NCc4ccccc4)c3c2)c1
growth: 54.6%

Clc1cccc(Cl)c1/C=C/c1cc(/C=C/c2ccc(Br)cc2)c2ccccc2n1
growth: 101%

Cc1[nH]nc2ccc3nc(-c4cn[nH]c4C(F)(F)F)c4c(c3c12)CCCC4
growth: -0.0725% (active)

c1n[nH]cc1-c1nc2ccc3[nH]ncc3c2c2c1CC1(CCOCC1)CC2
growth: 26.5%

COc1ccc(NC(=O)CSc2nnc(-c3ccc(-c4nc5ccc(Cl)cc5[nH]4)cc3)o2)cc1
growth: 61.5%

CCCN(CCC)S(=O)(=O)c1ccc(C(=O)O)cc1.CCCN(CCC)S(=O)(=O)c1ccc(C(=O)O)cc1.[Cl][Pt+2][Cl].[NH2-].[NH2-]
growth: -2.97% (active)

Clc1ccc2c(N/N=C/c3c[nH]c4ccc(Br)cc34)ccnc2c1
growth: -74.7% (active)

CC(=O)/C=C/c1cccc2c1C(=O)NC(C)(c1cc3cc(Br)ccc3oc1=O)N2 (stereo unspecified)
growth: -29.3% (active)

Cc1cc(C)cc(C(=O)Nc2cccc(-c3cn(-c4ccc(S(N)(=O)=O)cc4)nn3)c2)c1
growth: 75.8%
